Reference: PubChem BioAssay (Tox21)
Records with an inconclusive call do not appear. Active and inactive are the calls of the source. Unless noted, calls come from the whole dose curve.

Tests used:
[1] = Nuclear factor erythroid 2-related factor 2/antioxidant responsive element (Nrf2/ARE) small molecule agonists: qHTS cell viability counter screen in human keratinocytes (AID 1919968; active = well fitted curve in the direction sought with a large enough effect in the repeat runs; an effect the other way counts as inactive or inconclusive; note: nearly all actives have a fitted effect of over 55% in size)
Outline: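 Viability counter-screen: KeratinoSens reporter cells, DMSO-delivered compounds, 23 h at 37 C, CellTiter-Fluor fluorescence.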

[2] = Nuclear factor erythroid 2-related factor 2/antioxidant responsive element (Nrf2/ARE) small molecule agonists: luciferase reporter gene qHTS assay in human keratinocytes (AID 1919969); note: nearly all actives have a fitted effect of over 35% in size
[3] = target: Gonadotropin-releasing hormone receptor (Homo sapiens) (UniProt P30968); assay: Human gonadotropin-releasing hormone receptor (GnRHR) small molecule agonists, calcium flux assay in GnRHR-HEK293 cells (AID 1920063); note: nearly all actives have a fitted effect of over 35% in size
Chain of Gonadotropin-releasing hormone receptor (Homo sapiens) (P30968 whole entry, looked up): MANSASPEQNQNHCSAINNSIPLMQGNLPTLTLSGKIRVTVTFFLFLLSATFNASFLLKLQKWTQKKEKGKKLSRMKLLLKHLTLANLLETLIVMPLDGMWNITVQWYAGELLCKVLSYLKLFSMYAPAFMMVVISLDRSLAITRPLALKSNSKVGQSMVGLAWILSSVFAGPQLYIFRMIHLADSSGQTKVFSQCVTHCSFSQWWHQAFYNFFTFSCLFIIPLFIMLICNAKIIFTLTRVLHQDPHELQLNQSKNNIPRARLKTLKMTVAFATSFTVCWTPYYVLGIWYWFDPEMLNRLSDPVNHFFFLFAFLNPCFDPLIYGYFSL
Outline: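 Tox21-format agonist screen using human GnRHR-expressing HEK293 cells and a fluorescent calcium dye; kinetic 3-min fluorescence reading after compound addition, 15-point concentration series run in triplicate.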

[4] = target: KiSS-1 receptor (Homo sapiens) (UniProt Q969F8); assay: Human kisspeptin (KISS1R) small molecule agonists, calcium flux assay in KISS1R-HEK293 cells (AID 1920064; active = well fitted curve in the direction sought with a large enough effect in the repeat runs; an effect the other way counts as inactive or inconclusive)
Chain of KiSS-1 receptor (Homo sapiens) (Q969F8 whole entry, looked up): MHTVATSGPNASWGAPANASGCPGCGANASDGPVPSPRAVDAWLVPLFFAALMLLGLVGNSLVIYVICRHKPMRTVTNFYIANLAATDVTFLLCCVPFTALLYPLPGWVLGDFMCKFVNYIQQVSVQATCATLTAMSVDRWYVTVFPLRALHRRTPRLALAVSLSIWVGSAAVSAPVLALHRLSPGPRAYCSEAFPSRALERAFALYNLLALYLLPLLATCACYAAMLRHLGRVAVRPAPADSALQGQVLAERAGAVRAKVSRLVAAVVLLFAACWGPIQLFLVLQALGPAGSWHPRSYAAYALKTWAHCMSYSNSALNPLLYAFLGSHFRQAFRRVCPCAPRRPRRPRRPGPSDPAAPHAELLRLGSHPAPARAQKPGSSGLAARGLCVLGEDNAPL
Outline: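 Intracellular calcium mobilization in KISS1R-HEK293 cells was recorded by fluorescence (Ex/Em 480/540) for 3 min following compound addition to cells pre-loaded 1 h with calcium dye.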

[5] = G protein-coupled receptor (GPCR) small molecule agonists, calcium flux assay: HEK293 wild type cell line counter screen (AID 1920065)
Outline: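 In this agonist-mode screen, ATP is the positive control and DMSO the vehicle. Cells grow 18 h before a 1 h dye incubation at 37 C; signal is taken at Ex/Em 480/540 over 3 min.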

[6] = p53 small molecule agonists, cell-based qHTS assay with rat liver microsomes (AID 1963578)
Outline: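 Rat liver microsome activation: microsomes 0.5 mg/mL, NADPH 0.5 mg/mL final; p53RE-bla cells, 16 h 37 C; LiveBLAzer readout, 2 h RT dark.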

[7] = p53 small molecule agonists, cell-based qHTS assay with human liver microsomes: qHTS cell viability counter screen (AID 1963579); note: nearly all actives have a fitted effect of over 45% in size
Outline: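 Luminescent CellTiter-Glo read-out, 30 min at room temperature, gauged cytotoxicity in p53RE-bla cells exposed 16 h at 37 C to DMSO-dissolved compounds with metabolic activation by human liver microsomes and NADPH, each 0.5 mg/mL final.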

[8] = p53 small molecule agonists, cell-based qHTS assay with rat liver microsomes: qHTS cell viability counter screen (AID 1963580); note: nearly all actives have a fitted effect of over 45% in size
Outline: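 HCT-116 p53RE-bla, 4,000 cells/well, 5 h pre-incubation; cpd + rat liver microsomes 0.5 mg/mL + NADPH 0.5 mg/mL (final); 16 h, 37 C; CellTiter-Glo, 30 min RT; luminescence.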

[9] = p53 small molecule agonists, cell-based qHTS assay: qHTS cell viability counter screen (AID 1963581); note: nearly all actives have a fitted effect of over 45% in size
Outline: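 Compounds are pinned onto HCT-116 p53RE-bla cells and left 16 h at 37 C. Following the reporter FRET read, ATP is quantified by CellTiter-Glo luminescence after 30 min at room temperature.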

[10] = p53 small molecule agonists, cell-based qHTS assay (AID 1963582; active = well fitted activation curve with a large enough effect in the signal ratio in the repeat runs, not every such curve was filed as active; the % refers to the signal ratio)
Outline: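 Agonist activity was scored from beta-lactamase FRET fluorescence in p53RE-bla cells treated 16 h at 37 C with compounds in DMSO, substrate incubation being 2 h at room temperature.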

[11] = target: 5-hydroxytryptamine receptor 2A (Homo sapiens) (UniProt P28223); assay: 5-hydroxytryptamine receptor 2A (HTR2A) small molecule antagonists, cell-based qHTS assay (AID 1963586); note: nearly all actives have a fitted effect of over 45% in size
Chain of 5-hydroxytryptamine receptor 2A (Homo sapiens) (P28223 whole entry, looked up): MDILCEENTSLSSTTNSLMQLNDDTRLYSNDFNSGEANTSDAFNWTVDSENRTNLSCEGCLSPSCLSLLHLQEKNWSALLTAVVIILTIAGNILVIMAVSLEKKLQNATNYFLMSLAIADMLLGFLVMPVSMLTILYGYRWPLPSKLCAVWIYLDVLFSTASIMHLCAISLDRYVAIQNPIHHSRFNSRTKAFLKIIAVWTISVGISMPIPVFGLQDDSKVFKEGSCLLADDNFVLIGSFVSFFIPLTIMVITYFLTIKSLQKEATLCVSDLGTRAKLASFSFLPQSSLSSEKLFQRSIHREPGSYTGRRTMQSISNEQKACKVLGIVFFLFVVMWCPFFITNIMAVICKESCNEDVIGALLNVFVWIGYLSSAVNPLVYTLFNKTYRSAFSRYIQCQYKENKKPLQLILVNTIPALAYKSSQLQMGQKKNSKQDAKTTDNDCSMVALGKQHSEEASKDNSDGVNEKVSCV
Outline: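 Antagonist-mode intracellular calcium assay: DOI (4 nM) added after 5 min compound pre-incubation at room temperature to dye-loaded HTR2A-CHO cells. Fluorescence followed for 3 min, sampled every second.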

[12] = target: 5-hydroxytryptamine receptor 2A (Homo sapiens) (UniProt P28223); assay: 5-hydroxytryptamine receptor 2A (HTR2A) small molecule agonists, cell-based qHTS assay (AID 1963587); note: nearly all actives have a fitted effect of over 30% in size
Outline: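 Kinetic calcium-flux fluorescence (2 min, 1 sec intervals) after compound addition in agonist mode. HTR2A-CHO cells were cultured 18 h, then dye-loaded 1 h at 37 C.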

[13] = target: Muscarinic acetylcholine receptor M1 (Homo sapiens) (UniProt P11229); assay: Cholinergic receptor muscarinic 1 (CHRM1) small molecule agonists, cell-based qHTS assay (AID 1963589); note: nearly all actives have a fitted effect of over 35% in size
Chain of Muscarinic acetylcholine receptor M1 (Homo sapiens) (P11229 whole entry, looked up): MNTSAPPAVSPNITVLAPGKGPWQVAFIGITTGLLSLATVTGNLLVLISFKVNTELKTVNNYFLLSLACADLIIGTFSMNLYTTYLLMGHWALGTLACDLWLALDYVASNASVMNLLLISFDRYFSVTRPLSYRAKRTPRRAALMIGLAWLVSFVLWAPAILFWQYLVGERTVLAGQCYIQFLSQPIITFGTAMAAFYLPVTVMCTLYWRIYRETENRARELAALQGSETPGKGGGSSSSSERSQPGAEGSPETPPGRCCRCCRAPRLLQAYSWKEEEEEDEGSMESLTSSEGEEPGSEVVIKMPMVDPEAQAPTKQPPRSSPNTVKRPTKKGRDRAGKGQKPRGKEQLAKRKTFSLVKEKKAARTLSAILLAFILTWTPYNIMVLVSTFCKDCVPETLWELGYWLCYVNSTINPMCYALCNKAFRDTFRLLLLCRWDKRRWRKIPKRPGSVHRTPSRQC
Outline: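 Stable CHRM1-CHO cells (human receptor) were incubated 18 h, dye-loaded for 1 h at 37 C and exposed to test compounds for agonist activity, with calcium-dependent fluorescence followed kinetically.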

[14] = cAMP Responsive Elements (CRE) small molecule agonists, cell-based qHTS assay (AID 1963590)
Outline: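 FRET-based beta-lactamase readout (LiveBLAzer B/G, 2 h RT) quantified CRE activation in HEK 293T CRE-bla cells after 3 h treatment with DMSO-dissolved compounds.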

[15] = cAMP Responsive Elements (CRE) small molecule antagonists, cell-based qHTS assay (AID 1963591; active = well fitted inhibition curve with a large enough effect in the signal ratio in the repeat runs, not every such curve was filed as active; the % refers to the signal ratio)
Outline: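 qHTS in CRE-bla HEK 293T cells: compound in DMSO, then 0.25 uM NKH477 (final), 3 h at 37 °C/5% CO2; beta-lactamase FRET read-out after 2 h substrate incubation.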

[16] = target: Beta-2 adrenergic receptor (Homo sapiens) (UniProt P07550); assay: Adrenergic beta2 receptor (ADRB2) small molecule antagonists, cell-based qHTS assay (AID 1963592); note: series mostly up to about 92 µM; nearly all actives have a fitted effect of over 50% in size
Chain of Beta-2 adrenergic receptor (Homo sapiens) (P07550 whole entry, looked up): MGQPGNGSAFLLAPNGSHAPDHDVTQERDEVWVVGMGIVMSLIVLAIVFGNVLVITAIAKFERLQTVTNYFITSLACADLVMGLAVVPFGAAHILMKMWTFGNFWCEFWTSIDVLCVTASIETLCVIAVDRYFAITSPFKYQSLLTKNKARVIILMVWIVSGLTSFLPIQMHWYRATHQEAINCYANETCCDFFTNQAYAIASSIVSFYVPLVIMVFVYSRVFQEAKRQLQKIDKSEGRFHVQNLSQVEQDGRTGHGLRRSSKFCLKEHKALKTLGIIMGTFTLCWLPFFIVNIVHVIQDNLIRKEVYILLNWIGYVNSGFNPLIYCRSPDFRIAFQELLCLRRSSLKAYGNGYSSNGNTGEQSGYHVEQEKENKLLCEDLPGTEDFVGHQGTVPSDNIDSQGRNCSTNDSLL
Outline: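 Cells (CHO, stable ADRB2 overexpression) incubated 18-20hr at 37C; compounds added from DMSO; agonist mix (1nM isoproterenol, 100uM IBMX, 25uM Ro-20-1724) added; 0.5hr RT; d2-cAMP and anti-cAMP-cryptate added; 1hr RT; 665/615 nm read.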

[17] = target: Beta-2 adrenergic receptor (Homo sapiens) (UniProt P07550); assay: Adrenergic beta2 receptor (ADRB2) small molecule agonists, cell-based qHTS assay (AID 1963593);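 note: CHO cells stably overexpressing human ADRB2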
Outline: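 CHO cells stably over-expressing ADRB2 were plated overnight at 37C, then dosed with compounds plus a stimulation mix containing 100uM IBMX and 25uM Ro-20-1724 for 0.5hr at room temperature. cAMP was measured by HTRF competition, 1hr.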

[18] = target: D(2) dopamine receptor (Homo sapiens) (UniProt P14416); assay: Dopamine D2 receptor (DRD2) small molecule agonists, cell-based qHTS assay (AID 1963594); note: nearly all actives have a fitted effect of over 35% in size
Chain of D(2) dopamine receptor (Homo sapiens) (P14416 whole entry, looked up): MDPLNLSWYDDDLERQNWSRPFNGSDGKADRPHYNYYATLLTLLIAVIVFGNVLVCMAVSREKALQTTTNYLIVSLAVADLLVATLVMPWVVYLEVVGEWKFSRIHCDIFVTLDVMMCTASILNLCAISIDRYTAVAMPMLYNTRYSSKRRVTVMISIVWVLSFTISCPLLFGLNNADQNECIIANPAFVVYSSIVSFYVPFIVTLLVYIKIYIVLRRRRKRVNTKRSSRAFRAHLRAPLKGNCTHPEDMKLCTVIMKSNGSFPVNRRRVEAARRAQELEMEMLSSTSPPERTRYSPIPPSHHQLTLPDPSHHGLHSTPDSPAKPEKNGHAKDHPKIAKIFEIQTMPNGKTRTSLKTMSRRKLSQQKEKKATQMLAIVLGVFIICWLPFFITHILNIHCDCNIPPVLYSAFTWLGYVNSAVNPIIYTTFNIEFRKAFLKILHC
Outline: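 cAMP accumulation in DRD2-HEK293 cells measured by HTRF after 1 h detection; compounds added 10 min before NKH477 (200nM […]) forskolin-analogue stimulation, 30 min at room temperature, with Ro20-1724 present at 0.1 mM final.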

[19] = target: D(2) dopamine receptor (Homo sapiens) (UniProt P14416); assay: Dopamine D2 receptor (DRD2) small molecule antagonists, cell-based qHTS assay (AID 1963595; active = well fitted inhibition curve with a large enough effect in the signal ratio in the repeat runs, with a control signal flat; the % refers to the signal ratio)
Outline: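 HEK293 cells stably expressing DRD2, preincubated with 0.1 mM Ro20-1724 and compounds 10 min, were stimulated with 200 nM NKH477 plus 12 nM quinpirole for 30 min at room temperature; cAMP measured by HTRF (665/620 nm).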

[20] = target: Muscarinic acetylcholine receptor M1 (Homo sapiens) (UniProt P11229); assay: Cholinergic receptor muscarinic 1 (CHRM1) small molecule antagonists, cell-based qHTS assay (AID 1963588); note: nearly all actives have a fitted effect of over 40% in size
Outline: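 CHRM1-CHO calcium-flux assay, antagonist mode. Cells were seeded 18 h, dye-loaded 1 h at 37 C and given compound for 5 min at RT, then acetylcholine was added at 50nM. FDSS fluorescence was read 3 min; 15 concentrations, three runs.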
% is set by controls: 0 for no effect and ±100 for the full control effect.

CC(=O)OC/C=C(/C)CCC=C(C)C
inactive: Potency [1] | Potency [2] | Potency [3] | Potency [4] | Potency [5] | Potency [6] | Potency [7] | Potency [8] | Potency [9] | Potency [10] | Potency [11] | Potency [12] | Potency [13] | Potency [14] | Potency [15] | Potency [16] | Potency [17] | Potency [18] | Potency [19]

O=C(O)CCc1nc2ccccc2[nH]1
inactive: Potency [1] | Potency [2] | Potency [3] | Potency [4] | Potency [5] | Potency [6] | Potency [7] | Potency [8] | Potency [9] | Potency [10] | Potency [11] | Potency [12] | Potency [14] | Potency [15] | Potency [16] | Potency [18] | Potency [19]

CC(C)(C)C(=O)c1ccccc1
inactive: Potency [1] | Potency [2] | Potency [3] | Potency [4] | Potency [5] | Potency [6] | Potency [7] | Potency [8] | Potency [9] | Potency [10] | Potency [11] | Potency [20] | Potency [13] | Potency [14] | Potency [15] | Potency [16] | Potency [19]

CCCCCCCCCCCCCCCCCCCl
inactive: activity change, negative = cytotoxicity [1] -0.678% [at 8.39 µM] | activity, positive = activation [2] -2.4% [at 8.39 µM] | activity change [3] 0.0314% [at 5.22 µM, active compounds read high] | activation [4] 6.45% [at 6.97 µM] | activation [5] 0.281% [at 5.23 µM] | activation [6] 2.88% [at 5.99 µM] | activity change, negative = cytotoxicity [7] 1.68% [at 5.99 µM] | activity change, negative = cytotoxicity [8] 2.02% [at 5.99 µM] | activity change, negative = cytotoxicity [9] -9.11% [at 5.99 µM] | activation [10] -3.59% [at 5.99 µM] | activity, negative = inhibition [11] -6.54% [at 5.62 µM] | activation [12] -0.0042% [at 7.02 µM] | activity, negative = inhibition [20] 10% [at 5.58 µM] | activation [13] 0.0826% [at 6.97 µM] | activation [14] 0.946% [at 8.39 µM] | activity change, negative = inhibition [15] -6.83% [at 8.39 µM] | activity change, negative = inhibition [16] 8.82% [at 8.39 µM] | activation [18] 0.784% [at 8.39 µM] | activity change, negative = inhibition [19] 3.22% [at 8.38 µM]

N[C@@H](CS)C(=O)O
inactive: Potency [1] | Potency [2] | Potency [3] | Potency [4] | Potency [5] | Potency [6] | Potency [7] | Potency [8] | Potency [9] | Potency [10] | Potency [11] | Potency [12] | Potency [20] | Potency [13] | Potency [14] | Potency [16] | Potency [19]

Cc1c(NC(=O)c2cccnc2)c(=O)n(-c2ccccc2)n1C
inactive: Potency [1] | Potency [2] | Potency [3] | Potency [4] | Potency [5] | Potency [6] | Potency [7] | Potency [8] | Potency [9] | Potency [10] | Potency [11] | Potency [12] | Potency [20] | Potency [13] | Potency [14] | Potency [16] | Potency [17] | Potency [18] | Potency [19]

O=C1NCCN1
inactive: Potency [1] | Potency [2] | Potency [3] | Potency [4] | Potency [5] | Potency [6] | Potency [7] | Potency [8] | Potency [9] | Potency [10] | Potency [11] | Potency [12] | Potency [20] | Potency [13] | Potency [15] | Potency [16] | Potency [18] | Potency [19]
